Compound activity deposited in PubChem BioAssay by National Center for Advancing Translational Sciences (NCATS).
G9a inh: qHTS Assay for Inhibitors of Histone Lysine Methyltransferase G9a; Histone-lysine N-methyltransferase EHMT2 (Homo sapiens), Q96KQ7; G9a H3K9 monomethylation, AlphaScreen, 2 h; Potency, µM (highest dose often 102 µM), most hits filed as inhibitors; 350,000 compounds, 8.8% hits; AID 504332, 2011; also: nearly all actives have a fitted effect of over 75% in size
Target sequence (Q96KQ7 913-1193 limits assumed): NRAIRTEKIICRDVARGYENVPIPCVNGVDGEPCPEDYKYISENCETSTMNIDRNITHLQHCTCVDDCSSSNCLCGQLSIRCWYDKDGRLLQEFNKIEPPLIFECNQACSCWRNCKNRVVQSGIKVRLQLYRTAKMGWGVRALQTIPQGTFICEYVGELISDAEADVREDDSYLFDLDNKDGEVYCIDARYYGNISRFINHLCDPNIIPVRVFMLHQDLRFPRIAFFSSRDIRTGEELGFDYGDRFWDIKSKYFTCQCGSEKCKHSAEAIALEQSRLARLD
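G9a (20 nM) was preincubated 15 min with compound, then reacted 2 h at room temperature with 500 nM biotin-H3K9 peptide and 20 µM SAM. Monomethyl-H3K9 detected by AlphaScreen using anti-H3K9me1 antibody.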
GLS inhibitor: qHTS for Inhibitors of Glutaminase (GLS) | Glutaminase kidney isoform, mitochondrial (Homo sapiens), O94925 | GLS enzymatic activity, qHTS titration | Potency, µM (top dose mostly 45.5 µM), most hits filed as inhibitors | 410,000 compounds, 0.21% hits | AID 624170, 2012
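Read-out is an Amplex red fluorescence increase coupled through glutamate oxidase and HRP, measured before and after 30 min room-temperature incubation. hKGA is in 45 mM KH2PO4 (pH 8.2) with 0.02% Tween-20; glutamine added as 1mM solution.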
L3MBTL1 inh: qHTS Assay for the Inhibitors of L3MBTL1; 230,000 compounds, 0.66% hits; AlphaScreen L3MBTL1–H3K9me1 peptide binding; Lethal(3)malignant brain tumor-like protein 1 (Homo sapiens), Q9Y468; Potency, µM (top dose mostly 57.1 µM), usual class: inhibitors; also: nearly all actives have a fitted effect of over 60% in size
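Read-out is AlphaScreen signal from streptavidin donor and nickel chelate acceptor beads (10 ug/mL final each) bridging L3MBTL1 (50 nM) and biotinylated K9-monomethylated H3(1-15) peptide (75 nM), after 30 min compound exposure at room temperature.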
JMJD2A Tudor: qHTS Assay for Inhibitors of JMJD2A-Tudor Domain; 390,000 compounds, 4.4% hits; Lysine-specific demethylase 4A (Homo sapiens), O75164; AlphaScreen JMJD2A-Tudor / H3K4me3 peptide binding; Potency, µM (titrated, usually from 114 µM), most hits filed as inhibitors; AID 504339, 2011; also: nearly all actives have a fitted effect of over 50% in size
HP1b chromo inh: HTS for Inhibitors of HP1-beta Chromodomain Interactions with Methylated Histone Tails; AID 540317, 2011; 390,000 compounds, 0.56% hits; AlphaScreen HP1-beta / biotin-H3K9me3 peptide binding; Chromobox protein homolog 1 (Homo sapiens), P83916; Potency, µM (doses to about 114 µM), usual class: inhibitors; also: nearly all actives have a fitted effect of over 70% in size
Target sequence (P83916 whole entry, looked up): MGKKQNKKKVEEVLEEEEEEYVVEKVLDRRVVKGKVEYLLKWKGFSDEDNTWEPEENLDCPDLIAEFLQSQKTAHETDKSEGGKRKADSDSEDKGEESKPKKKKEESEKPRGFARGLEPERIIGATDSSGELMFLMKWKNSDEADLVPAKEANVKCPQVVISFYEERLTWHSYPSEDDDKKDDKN
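Compound inhibition of the preformed complex between 50 nM HP1-beta and 50 nM biotinylated H3K9me3 peptide was read by AlphaScreen. Buffer was PBS pH 7.4 with 0.01% Tween-20. Incubations ran 30 min at room temperature, with 10 ug/mL donor/acceptor beads.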
BAZ2B block: qHTS Assay for Inhibitors of BAZ2B. 360,000 compounds, 4.4% hits. AlphaScreen BAZ2B-H3K14Ac peptide displacement. Bromodomain adjacent to zinc finger domain protein 2B (Homo sapiens), Q9UIF8. Potency, µM (titrated, usually from 114 µM), hits mostly inhibitors; also: nearly all actives have a fitted effect of over 60% in size
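AlphaScreen displacement: compounds (up to 110uM) incubated 30 min at room temperature with a preformed 50 nM BAZ2B/50 nM biotinylated H3K14Ac peptide complex in PBS pH 7.4 with Tween-20. Donor and acceptor beads at 10 ug/mL final added, 20 min light-protected before reading.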
Hits are given with their value; ! = not active in a repeat; [ ] = dose if it differs, or a comment. Sampled rows, rich in hits. Any-hit rate of the full collection: about 10%. Calls follow the shape of the dose curve; as a rule, active = well fitted curve in the direction sought with a large enough effect; inconclusive = small, poorly fitted or top-dose-only effect, or another doubt; inactive = no such curve, though single readings can be large; an effect the other way counts as inactive or inconclusive.

Cc1nc(C/C(=N\Nc2ccccc2)c2ccc(O)cc2O)cs1 was read as G9a inh 4.47µM, GLS inhibitor inactive, L3MBTL1 inh inconclusive, JMJD2A Tudor 50.1µM, HP1b chromo inh inconclusive and BAZ2B block 50.1µM.
For COCCSc1ccccc1C(=O)NCC1CCCO1 (stereo not given) the results were G9a inh 6.3µM, GLS inhibitor inactive, JMJD2A Tudor inactive, HP1b chromo inh inactive and BAZ2B block inactive.
`CSC1=NS(=O)(=O)c2c(C)nn(C)c2S1` gave G9a inh 1.12µM, GLS inhibitor inactive, L3MBTL1 inh inactive, JMJD2A Tudor 4.47µM, HP1b chromo inh 12.6µM and BAZ2B block 50.1µM.
`O=C(NCc1ccco1)/C(=C/c1ccc(C(F)(F)F)cc1)c1nc2ccccc2[nH]1` gave G9a inh 15.8µM, GLS inhibitor inactive, L3MBTL1 inh inactive, JMJD2A Tudor inactive, HP1b chromo inh inactive and BAZ2B block inactive.
`CCN=C1S/C(=C/c2ccc(-c3ccc(F)cc3)o2)C(=O)N1CC` gave G9a inh 35.5µM, GLS inhibitor inactive, JMJD2A Tudor inactive, HP1b chromo inh inactive and BAZ2B block inactive.
Cn1c(SCC(=O)c2ccc(O)c(O)c2)nnc1-c1ccccc1 was read as G9a inh inactive, GLS inhibitor inactive, JMJD2A Tudor inactive, HP1b chromo inh inactive and BAZ2B block inconclusive.
Screening O=C(NCC(=O)N1CCN(c2ccccc2O)CC1)C1CCCCC1 returned G9a inh inactive, GLS inhibitor 5.6µM, L3MBTL1 inh inactive, JMJD2A Tudor inactive, HP1b chromo inh inactive and BAZ2B block inactive.
COc1cc(-c2nn3c(C4CCCCC4)nnc3s2)cc(OC)c1OC was read as G9a inh inconclusive, GLS inhibitor inactive, L3MBTL1 inh inactive, JMJD2A Tudor inactive, HP1b chromo inh inactive and BAZ2B block inactive.
COc1cccc(CNC(=O)c2cccc(N3CCCS3(=O)=O)c2)c1 was read as G9a inh inactive, GLS inhibitor inactive, JMJD2A Tudor inactive, HP1b chromo inh inactive and BAZ2B block inactive.
For O=C(O)CSc1cc(NS(=O)(=O)c2ccc(Br)cc2)c2ccccc2c1O the results were G9a inh 1.78µM, GLS inhibitor inconclusive, JMJD2A Tudor 20µM, HP1b chromo inh 14.1µM and BAZ2B block 35.5µM.
`COc1ccc(N2CCN(C(=O)c3ccc(CNS(=O)(=O)c4cc(C)ccc4C)cc3)CC2)cc1` gave G9a inh 32µM, GLS inhibitor inactive, JMJD2A Tudor inconclusive, HP1b chromo inh inactive and BAZ2B block inconclusive.
COc1ccccc1C(=O)NC(=S)N1CCc2ccccc21 was read as G9a inh 45µM, GLS inhibitor inactive, L3MBTL1 inh inactive[11.4 µM], JMJD2A Tudor inconclusive, HP1b chromo inh inactive and BAZ2B block inactive.
For Cc1cc(NC(=O)CN2CCN(c3ccccc3O)CC2)no1 the results were G9a inh inconclusive, GLS inhibitor inactive, L3MBTL1 inh inactive, JMJD2A Tudor 79.4µM, HP1b chromo inh inactive and BAZ2B block inactive.
COc1ccc(C(Nc2ccccn2)c2ccc3ccc(C)nc3c2O)cc1C (stereo not given) was read as G9a inh 8.9µM, GLS inhibitor inactive, JMJD2A Tudor inconclusive, HP1b chromo inh inactive and BAZ2B block inconclusive.
`O=c1c(-c2ccc(O)cc2O)coc2cc(O)cc(O)c12` gave G9a inh inactive[12.7 µM], GLS inhibitor inactive, L3MBTL1 inh inactive, JMJD2A Tudor inactive, HP1b chromo inh inactive and BAZ2B block inactive.
CC(C)CC(c1nnnn1C1CCCCC1)N1CCN(C(=O)c2ccco2)CC1 (stereo not given) was read as G9a inh inconclusive, GLS inhibitor inactive, JMJD2A Tudor inactive, HP1b chromo inh inactive and BAZ2B block inactive.
`O=C(CNCc1ccccn1)N1CCc2ccccc2C1` gave G9a inh inactive, GLS inhibitor inactive, JMJD2A Tudor inconclusive, HP1b chromo inh inactive and BAZ2B block 4µM.
`CCCCCCN(CCCCCC)C(=O)Cc1c(-c2ccc(Cl)cc2)[nH]c2ccc(Cl)cc12` gave G9a inh inactive.
For Cc1cc(SCC(=O)c2cccc([N+](=O)[O-])c2)nc(=O)[nH]1 the results were G9a inh 28.2µM, GLS inhibitor inactive, JMJD2A Tudor inconclusive, HP1b chromo inh inconclusive and BAZ2B block inconclusive.
Screening CCn1ccnc1CN(C)Cc1cn(C)nc1-c1ccccc1F returned G9a inh inconclusive, GLS inhibitor inactive, L3MBTL1 inh inactive, JMJD2A Tudor inactive, HP1b chromo inh inactive and BAZ2B block inconclusive.
`O=C(NCCc1ccc(Cl)cc1)c1ccc2c(c1)N(Cc1cccc(Cl)c1)C(=O)c1ccccc1S2(=O)=O` gave G9a inh inactive, GLS inhibitor inactive, JMJD2A Tudor inactive, HP1b chromo inh inactive and BAZ2B block inactive.
Screening Cn1c(=O)cc(OCCCC(=O)Nc2ccc(F)cc2)c2ccccc21 returned G9a inh inactive, GLS inhibitor inactive, JMJD2A Tudor inactive, HP1b chromo inh inactive and BAZ2B block inactive.
O=C(N/N=C/c1ccc(OC(=O)c2cccs2)cc1)c1ccc(F)cc1 was read as G9a inh inactive, GLS inhibitor inactive, L3MBTL1 inh inactive, JMJD2A Tudor inactive, HP1b chromo inh inactive and BAZ2B block inactive.
`COCCNC(=S)Nc1cccc2cnccc12` gave G9a inh 50.1µM, GLS inhibitor inactive, JMJD2A Tudor inactive, HP1b chromo inh inactive and BAZ2B block inactive.
Screening Cc1cccc(CS(=O)(=O)CC2Nc3ccc(C(=O)NCc4ccccc4Cl)cc3NC2=O)c1 (stereo not given) returned G9a inh inconclusive, GLS inhibitor inactive, JMJD2A Tudor inactive, HP1b chromo inh inactive and BAZ2B block inactive.
COc1cccc2[nH]c3ccccc3c(=O)c12 was read as G9a inh inactive, GLS inhibitor inactive, L3MBTL1 inh inactive, JMJD2A Tudor inactive, HP1b chromo inh inactive and BAZ2B block inactive.
CCc1cccc(NC(=O)Cn2c(=O)n(CC(=O)NCCc3ccccc3)c(=O)c3ccccc32)c1 was read as G9a inh inactive, GLS inhibitor inactive, JMJD2A Tudor inactive, HP1b chromo inh inactive and BAZ2B block inconclusive.
Screening O=C1S/C(=C/c2ccc(N3CCOCC3)o2)C(=O)N1Cc1ccc(F)cc1 returned G9a inh 7.94µM, GLS inhibitor inactive, L3MBTL1 inh inactive, JMJD2A Tudor 89.1µM, HP1b chromo inh inactive and BAZ2B block inactive.
COc1ccc(CNC(=O)CN2C(=O)CSc3ccc(S(=O)(=O)N4CCCC4)cc32)cc1 was read as G9a inh inactive, GLS inhibitor inactive, JMJD2A Tudor inactive, HP1b chromo inh inactive and BAZ2B block inactive.
